Assay results as given in the supplement of paper PMC6555819.

Key:
Test in all cases: PBM binding z-score (relative to random genomic background probes); higher = stronger binding; sequences stand for … in GC…GCGATTGACAGCGTAGAATGAAGG
[1] = test system: FXR:RXRa (NR concentration 270 nM, RXRa partner concentration 90 nM)
In short: (§1)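 Each nuclear receptor dimer, without ligand, was incubated for 1 h on custom Agilent 4×180K protein-binding microarrays. Binding was detected with antibodies against each partner (one per run), and scanned fluorescence was regression-normalized. The binding z-scores are referenced to random human genomic background probes.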

[2] = test system: LXRa:RXRa (NR concentration 270 nM, RXRa partner concentration 90 nM)
In short: as §1

[3] = test system: LXRa homodimer (NR concentration 270 nM)
In short: as §1

[4] = test system: LXRb:RXRa (NR concentration 270 nM, RXRa partner concentration 90 nM)
In short: as §1

[5] = test system: LXRb homodimer (NR concentration 270 nM)
In short: as §1

[6] = test system: PPARa:RXRa (NR concentration 270 nM, RXRa partner concentration 90 nM)
In short: as §1

[7] = test system: PPARg:RXRa (NR concentration 180 nM, RXRa partner concentration 90 nM)
In short: as §1

[8] = test system: PPARg:RXRa 270nM:90nM, anti-RXR (NR concentration 270 nM, RXRa partner concentration 90 nM)
In short: as §1

[9] = test system: PPARg:RXRa 30nM:10nM, anti-RXR (NR concentration 30 nM, RXRa partner concentration 10 nM)
In short: as §1

[10] = test system: PPARg:RXRa 90nM:30nM, anti-RXR (NR concentration 90 nM, RXRa partner concentration 30 nM)
In short: as §1

Sequence | PBM binding z-score [1] | PBM binding z-score [2] | PBM binding z-score [3] | PBM binding z-score [4] | PBM binding z-score [5] | PBM binding z-score [6] | PBM binding z-score [7] | PBM binding z-score [8] | PBM binding z-score [9] | PBM binding z-score [10]
CCGAGTAAGTTATGGGGCATTCAGGCAACGGTGA | -0.323 | -0.322 | -0.465 | -0.146 | -0.649 | -0.0291 | 0.19 | 0.385 | -0.496 | 0.0497
TCTGCTAGGTCAACGATGGTCAACTAATCTGCTA | 3.62 | 3.21 | 0.113 | 2.15 | 0.0398 | 3.3 | 2.54 | 3.18 | 1.79 | 2.6
AGAACGAGGCCAATGAGTTGATAGCACGGGTGGC | -0.177 | -0.455 | -0.576 | -0.817 | -0.913 | 0.0353 | 0.81 | -0.06 | -0.388 | 0.093
ATCTCTAGGTAACCAAGATCAGTGAATGCCGAAC | 0.221 | 0.126 | 0.199 | 0.274 | 0.276 | 0.613 | 0.694 | 0.588 | 0.161 | 0.426
TCATATAGGTAAATGCTGGGTGAAAGTCCGATCT | 1.03 | 1.11 | 0.288 | 0.818 | 0.924 | 1.38 | 0.836 | 2.2 | 3.63 | 3.26
AGAACGAGGGCAATGTGTTGATAGCACGGGTGGC | 0.748 | 0.456 | -0.316 | 0.0585 | -0.324 | 1.47 | 1.55 | 1.19 | 0.0423 | 0.712
AGTCAAAGTTCAGGACGAGGTAACGGAAAGCACG | 3.52 | 3.93 | 0.925 | 1.77 | 0.134 | 3.46 | 4.45 | 4.88 | 1.83 | 3.87
CGAACTAGGTCAAGAGGTCAAAGTCCGCTTCCCG | 7.13 | 6.37 | 6.49 | 5.6 | 1.59 | 6.58 | 10.1 | 7.94 | 7.44 | 8.35
GTACCAAGGTGAATAGCTCGTTGATGAGTAGGCG | -0.0145 | 0.0679 | -0.285 | -0.246 | -0.451 | 0.416 | 0.554 | 0.238 | -0.33 | -0.123
ATCTCTAGGTAACCAAATTCAGTGAATGCCGAAC | 0.306 | 0.196 | 0.385 | 0.283 | 0.743 | 0.476 | 0.6 | 0.634 | 0.182 | 0.59
ACTCAGAGGACAAAGGTCAGAGCTACGCCAGTGA | 4.51 | 4.87 | 1.72 | 3.52 | 0.532 | 5.3 | 7.56 | 7.42 | 5.13 | 7.46
GCAGACAGGTGAAACGCAGGTAACTAAGGGTGGC | -0.237 | 0.0308 | -0.755 | -0.289 | -0.873 | 0.88 | 0.651 | -0.421 | -0.539 | -0.453
CCAGACAGGGGAGAAGGTAACTCAGCCTCGATTA | -0.354 | -0.331 | -0.147 | -0.0664 | -0.72 | -0.0873 | 0.239 | 0.0493 | -0.552 | 0.0211
AGAATTAGGTTAAGATCAGGGAAACAGAATACAT | 0.832 | 0.821 | 0.412 | 0.748 | 0.359 | 2.94 | 3.33 | 2.93 | 1.28 | 2.24
CCTAGTTGATCAGGAGGTCACACACCGGATATGA | 3.48 | 3.95 | 3.16 | 3.71 | 1 | 4.19 | 2.24 | 2.78 | 1.24 | 1.99
CGAACTAGGTCAGGACAGGACAGTGAAGGATGAT | 1.85 | 0.936 | -0.238 | 0.443 | -0.587 | 3.13 | 5.98 | 5.1 | 2.35 | 4.11
CCTCGGAGGACAGAAGGACAGAGCTGTCCGCTTT | -0.348 | -0.559 | -0.63 | -0.942 | -0.907 | -0.733 | -0.176 | -0.854 | -1.07 | -0.86
CCAGTCAGGTGAGAAGGTAACTCAGCCTCGATTA | 0.104 | 0.00917 | -0.218 | -0.0607 | -0.774 | 0.601 | 0.294 | 1.13 | -0.0852 | 0.619
CCGAATGGGGCAAGGTTACCATAACGCACAGCCA | 0.248 | 0.895 | -0.0673 | 0.899 | -0.855 | 1.48 | 1.51 | 1.71 | 0.272 | 1.08
CAAACTAGGTCAAGGTGAAAGTCGGTTTGTGCCA | 3.92 | 2.88 | 0.394 | 1.93 | 0.139 | 5.18 | 8.7 | 7.35 | 6.13 | 7.28
ATAGAAAGGTCGACGAGGTGAGTATACACCGTTT | 4.55 | 2.95 | 0.22 | 2.52 | 0.294 | 4.18 | 2.91 | 2.81 | 1.55 | 2.17
GGAATGAGGGCAAAGTTGATAGCATCTGTCGACG | 1.58 | 1.26 | -0.314 | 1.11 | -0.0126 | 4.51 | 7.74 | 7.45 | 6.47 | 8.36
CGTCCAAAGTCAATGCTAGGTCAGTGAAAGCATT | 0.216 | 0.789 | 0.816 | 0.482 | -0.125 | 0.696 | -0.177 | -0.216 | -0.538 | -0.284
ACTTGTTGGTCAGCTGAGGTCACACACAATTCGG | 3.37 | 3.31 | 2.13 | 3.51 | 0.632 | 3.79 | 1.8 | 2.46 | 0.673 | 1.95
